For the assay, the target named is PUM1 PUF domain R5-KFA (Homo sapiens, UniProt Q14671 828-1176, C1007K;R1008F;Q1011A). As to the kind of experiment: yeast three-hybrid, YBZ-1, SC-Leu-His + 0.5 mM 3-AT, 4 days. Conditions: tags: N-Gal4 AD-HA kept; label: inside an RPR1-promoter hybrid RNA with tandem MS2 sites; ssRNA. In outline:
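Each repeat of the Pumilio-1 PUF domain was randomized at its three base-contacting residues, and these libraries were co-expressed from a centromeric plasmid with matching RNA elements in strain YBZ-1. After four days on SC-Leu (input) or SC-Leu-His + 0.5 mM 3-AT (selection), the repeat regions were PCR-amplified and Illumina-sequenced. The interaction score compares variant frequency between input and selection as a log change, computed in log2 with a pseudocount of 1 for absent variants.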
PUM1 PUF domain R5-KFA, sequence (Q14671 828-1176 C1007K/R1008F/Q1011A): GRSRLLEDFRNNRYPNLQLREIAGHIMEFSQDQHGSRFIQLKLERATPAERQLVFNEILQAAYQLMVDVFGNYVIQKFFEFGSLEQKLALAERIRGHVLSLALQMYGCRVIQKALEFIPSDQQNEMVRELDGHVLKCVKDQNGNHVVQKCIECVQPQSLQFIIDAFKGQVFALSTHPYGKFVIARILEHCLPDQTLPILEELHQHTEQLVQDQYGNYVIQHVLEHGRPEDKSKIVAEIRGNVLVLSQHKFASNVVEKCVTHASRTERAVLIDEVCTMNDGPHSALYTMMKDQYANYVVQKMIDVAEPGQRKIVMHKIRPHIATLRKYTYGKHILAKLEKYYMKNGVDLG
Regarding “GGCUAGAACUAGUGGAUCCCCCGGCGCCCGGCGGCUCGAGCCCGGGUAAGUGUCAAUAGUCUGCAUGCCGCCGGGCGCCAUGCCUGCAGGUCGACUCUAGAAAACAUG”, the binding signal was 4.46 log2 enrichment (interaction score).

For “GGCUAGAACUAGUGGAUCCCCCGGCGCCCGGCGGCUCGAGCCCGGGUAAGUGUUAAUAGUCUGCAUGCCGCCGGGCGCCAUGCCUGCAGGUCGACUCUAGAAAACAUG”, the binding signal was 4.8 log2 enrichment (interaction score).

Take “GGCUAGAACUAGUGGAUCCCCCGGCGCCCGGCGGCUCGAGCCCGGGUAAGUGUAAAUAGUCUGCAUGCCGCCGGGCGCCAUGCCUGCAGGUCGACUCUAGAAAACAUG”: the binding signal was 4.26 log2 enrichment (interaction score).
